SMILES strings stand for the structures. Out of some 400,000 compounds screened, about 2,100 (0.53%) were called active. About 14% were inconclusive and are not listed. No rule for the calls is given here. Many of the other results were omitted from the sample, so actives are more common in it than they were.

These results are taken from ChEMBL document CHEMBL1201862, “PubChem BioAssay data set” (2004).

The target in the experiment is Ataxin-2 (Homo sapiens) (UniProt Q99700). Kind of experiment: qHTS for Inhibitors of ATXN expression. The format is functional. For orientation: qHTS replaces the single test concentration by a dilution series.
Sequence of Ataxin-2 (Homo sapiens) (Q99700 whole entry): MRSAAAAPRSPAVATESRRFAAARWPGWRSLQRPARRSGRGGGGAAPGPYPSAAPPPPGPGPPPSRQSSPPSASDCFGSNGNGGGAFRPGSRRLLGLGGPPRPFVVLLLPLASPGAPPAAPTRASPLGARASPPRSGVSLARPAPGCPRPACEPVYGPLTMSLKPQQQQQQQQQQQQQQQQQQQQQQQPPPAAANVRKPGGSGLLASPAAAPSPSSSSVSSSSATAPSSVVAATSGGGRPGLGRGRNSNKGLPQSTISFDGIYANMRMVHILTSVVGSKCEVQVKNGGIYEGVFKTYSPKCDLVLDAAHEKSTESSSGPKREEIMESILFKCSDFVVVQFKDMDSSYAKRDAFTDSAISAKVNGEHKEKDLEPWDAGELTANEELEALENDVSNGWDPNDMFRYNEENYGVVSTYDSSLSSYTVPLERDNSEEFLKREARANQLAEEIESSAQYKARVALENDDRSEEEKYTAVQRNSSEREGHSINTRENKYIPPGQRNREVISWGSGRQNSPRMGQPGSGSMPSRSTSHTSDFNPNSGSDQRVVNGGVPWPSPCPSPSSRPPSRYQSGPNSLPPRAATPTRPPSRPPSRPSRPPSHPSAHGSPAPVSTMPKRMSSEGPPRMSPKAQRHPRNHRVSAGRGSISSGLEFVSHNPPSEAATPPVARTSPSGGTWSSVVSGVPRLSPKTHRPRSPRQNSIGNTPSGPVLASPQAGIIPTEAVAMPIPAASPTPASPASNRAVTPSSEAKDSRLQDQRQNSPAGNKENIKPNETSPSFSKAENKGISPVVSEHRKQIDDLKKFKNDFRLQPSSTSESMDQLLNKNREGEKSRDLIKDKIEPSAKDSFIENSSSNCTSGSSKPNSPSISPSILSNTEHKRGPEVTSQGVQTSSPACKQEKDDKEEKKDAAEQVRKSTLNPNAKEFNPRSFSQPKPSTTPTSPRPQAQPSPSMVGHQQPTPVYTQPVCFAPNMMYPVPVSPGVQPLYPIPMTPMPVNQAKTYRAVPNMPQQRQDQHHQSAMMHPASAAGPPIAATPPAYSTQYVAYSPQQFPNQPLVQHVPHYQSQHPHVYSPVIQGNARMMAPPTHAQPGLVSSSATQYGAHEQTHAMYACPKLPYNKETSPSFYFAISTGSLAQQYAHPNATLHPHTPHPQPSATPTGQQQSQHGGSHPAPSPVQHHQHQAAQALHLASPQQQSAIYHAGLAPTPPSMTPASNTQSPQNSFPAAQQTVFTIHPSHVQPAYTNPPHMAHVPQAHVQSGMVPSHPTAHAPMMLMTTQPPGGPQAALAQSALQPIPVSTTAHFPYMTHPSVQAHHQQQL
With `COc1ccc(C2CC(c3cccc(C(F)(F)F)c3)=NN2c2ccc(S(N)(=O)=O)cc2)cc1` (centres undefined), the Potency entry is “inactive”.
`CCOC(=O)Cn1cc(/C=C/[N+](=O)[O-])c2ccccc21`: the Potency is 39.8 µM (active).
To `COc1ccc(NC(=O)CSc2c3c(nc4ccccc24)CCCC3)c(OC)c1` belongs 39.8 µM (active); to `Cc1ccc(Cc2c(-c3ccco3)nc3ccc(Cl)cn23)cc1`, 25.1 µM (active).
With `CCOC(=O)c1cc2c(=O)n3ccccc3nc2n(CC2CCCO2)/c1=N\C(=O)c1ccc(C(C)(C)C)cc1` (centres undefined), the Potency result was “inactive”.
Regarding `COc1ccc(C2=NN(C(=O)COC(=O)c3ccc(S(C)(=O)=O)c([N+](=O)[O-])c3)C(c3ccco3)C2)cc1` (centres undefined), the Potency was 23.8 µM (active).
Regarding `CC1(Cc2cccc(C(F)(F)F)c2)C(=O)Nc2ccc(-c3ccc(F)c(Cl)c3)cc21` (centres undefined), the Potency was 39.8 µM (active).
As to `CCCc1cc(O)nc(SCC(=O)Nc2ccc(C)c(S(=O)(=O)N3CCCCC3)c2)n1`, the Potency entry is “inactive”.
For the compound `COc1ccccc1C(=O)Nc1cccc(N2CCC(NCc3cnn(-c4ccccc4)n3)CC2)c1`, the Potency was 28.2 µM (active).
Consider `COc1ccc(C(=O)/C=C2\Sc3ccccc3N2C)cc1`, for which the Potency entry was “inactive”.
To `NC(Cc1ccc([N+](=O)[O-])cc1)=NOC(=O)C(c1ccccc1)c1ccccc1` belongs 25.1 µM (active); to `CN1/C(=C\C(=O)c2cccc(S(=O)(=O)N3CCCCC3)c2)C(C)(C)c2ccccc21`, “inactive”.
With `CCOC(=O)c1cc2c(=O)n3cccc(C)c3nc2n(Cc2ccco2)/c1=N/C(=O)c1ccccc1`, the Potency result is “inactive”.
To `COc1ccc(-c2nc3c(-c4ccc(Cl)cc4)cnn3cc2C)cc1F` belongs “inactive”; to `Oc1nc(C(Cl)Cl)nc2sc3c(c12)CCN(Cc1ccccc1)C3`, “inactive”.
Regarding `N#Cc1c(NC(=O)/C=C/C(=O)O)sc2c1CCN(Cc1ccccc1)C2`, the Potency result was “inactive”.
Consider `CCOc1ccccc1C(=O)N(Cc1ccccc1)Cc1cc2cc3c(cc2nc1O)OCCO3`, for which the Potency was 35.5 µM (active).
Consider `O=C1Nc2c(Br)cc(Br)c3cccc1c23`, for which the Potency result is “inactive”.
To `COc1ccc2nc(C)cc(N/N=C/c3cccc(OC)c3O)c2c1` belongs 35.5 µM (active); to `COC(=O)C1CCN(C(=O)c2cc3c(=O)n4cccc(C)c4nc3n2Cc2ccccc2)CC1`, “inactive”.
On to `CCN(CC)CCNC(=O)c1ccc(NC(=O)c2cn(-c3ccccc3)nc2-c2cccs2)cc1`, for which the Potency was 39.8 µM (active).
Take `CC(OC(=O)Cn1cnc2c1c(=O)n(C)c(=O)n2C)C(=O)Nc1ccc(Cl)cc1` (centres undefined): the Potency entry was “inactive”.
To `O=c1c2ccccc2nc2ccccn12` belongs “inactive”; to `COc1ccccc1NC(=O)/C=C/C(N)=O`, 39.8 µM (active).
On to `CC(C)(C)NC(=O)Cn1c(SCC(=O)NC2CC2)nc2ccccc21`, for which the Potency entry is “inactive”.
On to `COc1ccc(C2CC(c3ccc(OC)cc3OC(C)=O)=NN2C(=O)c2ccccc2)cc1` (centres undefined), for which the Potency result is “inactive”.
In the case of `Oc1ccc(-c2cnc3ccccc3n2)cc1`, the Potency entry was “inactive”.
`C[C@]12CCCC[C@@H]1CC[C@@H]1[C@@H]2CC[C@@]2(C)[C@H]1CC[C@@]2(O)CNCCO`: the Potency result is “inactive”.
Turning to `CC1CCN(C(=O)c2ccc3c(c2)C(=O)c2ccccc2-3)CC1`, the Potency entry is “inactive”.
Turning to `CC[C@@H]1C(c2ccccc2)=NN(c2ccc(Br)cc2)[C@H]1C(=O)N1CCOC1=O`, the Potency entry was “inactive”.
To `CCCn1c(CC)nc([N+](=O)[O-])c1S(=O)(=O)c1ccccc1` belongs 35.5 µM (active).
The value for `Oc1c(Cl)cc(Cl)cc1/C=N/c1ccc(N2CCOCC2)cc1` was “inactive”; that for `Cc1cc(=O)oc2cc3c(cc12)OCCN3` was “inactive”; that for `CC(Oc1ccccc1F)c1nnc(SCC(=O)N(c2ccccc2)C2CCS(=O)(=O)C2)o1` (centres undefined) was “inactive”.
With `CCC(=O)Nc1cccc(C2=NN(c3ccccc3)C(c3ccc(OC)cc3)C2)c1` (centres undefined), the Potency entry is “inactive”.
The value for `Cc1ccc(S(=O)(=O)c2cc3cc(Br)ccc3oc2=O)cc1` was “inactive”; that for `O=C(C1=C(c2ccccc2)C(=O)c2ccccc2C1=O)c1ccccc1` was 7.08 µM (active).
To `Cn1c(-c2ccc(C#N)cc2)c(C#Cc2ccccc2)c2ccccc21` belongs “inactive”.
The value for `Cc1ccc(C)c(OCCn2c(C3CC(=O)N(Cc4ccc(F)cc4)C3)nc3ccccc32)c1` (centres undefined) was 39.8 µM (active).
On to `Cc1ccc(Nc2nc(NCC3CC3)nc3ccsc23)c(C)c1`, for which the Potency was 20 µM (active).
The value for `COc1ccc(/C=N/Nc2ncnc3sc(C)c(C)c23)cc1` was “inactive”.
Take `Cn1c2nc(=O)[nH]c(=O)c-2cc2ccccc21`: the Potency result was “inactive”.
As for `CCOC(=O)CC1c2nc3ccccc3cc2CN1C(=O)OCC` (centres undefined), the Potency entry was “inactive”.
Take `COc1ccc(C2CC(c3ccc(Cl)cc3)=NN2c2ccc(S(N)(=O)=O)cc2)cc1` (centres undefined): the Potency entry was “inactive”.
As for `Cc1cccc(Nc2nc(NCc3ccco3)c3ccccc3n2)c1`, the Potency was 25.1 µM (active).
Regarding `COc1ccccc1N(C(C)=O)C1=C(Cl)C(=O)c2ccccc2C1=O`, the Potency entry was “inactive”.
The value for `CCCN(CCC)Cc1c(C(=O)N/N=C/C(C)=C\c2ccco2)nnn1-c1nonc1N` was 25.1 µM (active); that for `O=C(CSc1cn(CCNC(=O)c2cccc(C(F)(F)F)c2)c2ccccc12)Nc1ccc2c(c1)OCCO2` was 35.5 µM (active); that for `Cc1ccc(-c2cc(-c3ccco3)c3c(N)c(C(=O)NN)oc3n2)cc1` was “inactive”.
Turning to `COC(=O)c1ccc(N2C(c3cc(OC)cc(OC)c3)=Cc3ccc(-c4cccnc4)cc3C2CC(=O)C2CC2)cc1` (centres undefined), the Potency entry was “inactive”.
`COc1ccc2oc(=O)c(C(=O)NC3CCCCCC3)cc2c1`: the Potency entry was “inactive”.
Turning to `CC(=O)NC1=NC(=O)/C(=C/c2cc(C)n(-c3cccc(C(=O)O)c3)c2C)S1`, the Potency entry was “inactive”.
For the compound `CSc1ccc(CN(C)Cc2nc(O)c3ccccc3n2)cc1`, the Potency result was “inactive”.
As to `CCC(=O)NC(c1ccc(OC)c(OC)c1)c1cc(Cl)c2cccnc2c1O` (centres undefined), the Potency result is “inactive”.
Regarding `CCC(CC)c1nnc(NC(=O)CSCc2c(C)noc2C)s1`, the Potency entry was “inactive”.
Take `CCCC(=O)NC(N=C(S)Nc1ccc(N=Nc2ccccc2)cc1)C(Cl)(Cl)Cl` (centres undefined): the Potency was 22.4 µM (active).
Regarding `Cc1c(C)c2cc(Cl)c(O)c(CN(C)C)c2oc1=O`, the Potency entry is “inactive”.
For `NS(=O)(=O)c1ccc(NCc2cnc3ccccc3c2)cc1`, the Potency result was “inactive”.
Turning to `CCN(CC(=O)NCc1cccs1)C(=O)/C=C/c1ccc(F)cc1`, the Potency result is “inactive”.
With `O=C(CN1C(=O)NC2(CCCC2)C1=O)Nc1nc(-c2ccccc2)cs1`, the Potency result is “inactive”.
In the case of `Cc1c(N(C)S(=O)(=O)c2cccc(C(=O)NCc3cccnc3)c2)c(=O)n(-c2ccccc2)n1C`, the Potency entry was “inactive”.
The value for `COc1ccccc1-n1nnnc1S(=O)(=O)Cc1ccc(Cl)cc1` was 25.1 µM (active).
On to `O=C(NCCC1=CCCCC1)c1coc(=O)c(Br)c1`, for which the Potency is 31.6 µM (active).
Turning to `O=C(C1CC(=O)N(c2ccc3c(c2)OCCO3)C1)N1CCN(Cc2ccccc2)CC1` (centres undefined), the Potency entry was “inactive”.
For the compound `COc1ccc(-c2c(C)c3ccc(O)c(CN4CCN(C)CC4)c3oc2=O)cc1OC`, the Potency result was “inactive”.
Turning to `COc1ccc([C@H]2C[C@@H](O)[C@H](n3cc(COC(=O)c4ccccc4)nn3)CN2CC2CCCCC2)cc1`, the Potency is 28.2 µM (active).
As to `CCn1nc(NC(=O)COC)c2cc3cc(C)ccc3nc21`, the Potency entry was “inactive”.
For `COCOCCn1cc(CN2CCS(=O)(=O)N(Cc3ccc(-c4ccc(Cl)c(Cl)c4)cc3)C(C(C)C)C2=O)nn1` (centres undefined), the Potency was 28.2 µM (active).
To `Cc1ccc(C(C(=O)NCC2CCCO2)N(C(=O)c2snc(C(N)=O)c2N)c2ccccc2F)o1` (centres undefined) belongs “inactive”; to `COc1cccc2sc(Nc3nnc(-c4ccc(F)cc4)o3)nc12`, 31.6 µM (active); to `Cc1cc(Sc2nc(NC(C)(C)C)nc(N3CCOCC3)n2)nc(Cl)n1`, “inactive”.
For the compound `N#Cc1cnn2c3c(cnc12)C(=O)N1CCc2ccccc2C1C3` (centres undefined), the Potency entry is “inactive”.
For `CN(C)S(=O)(=O)c1ccc(-c2csc(N/N=C/c3ccc(O)cc3)n2)cc1`, the Potency was 20 µM (active).
As for `CCc1ccc(/C(C)=N/NC(=O)c2ccc(-n3cnnn3)cc2)cc1`, the Potency result is “inactive”.
The value for `COc1ccc(Cl)cc1NC(=O)COC(=O)c1ccc(C)o1` was “inactive”; that for `Brc1ccc(-c2nnc3sc(CNCc4ccc5c(c4)OCO5)cn23)cc1` was “inactive”.
Consider `N#CC(C#N)=C1C=C2C=C(N3CCOCC3)CCC2CC1` (centres undefined), for which the Potency result was “inactive”.
For the compound `COc1ccc(-c2csc(NC(C)c3nc4cc(Cl)c(Cl)cc4n3CCCO)n2)cc1` (centres undefined), the Potency is 39.8 µM (active).
To `CCOC(=O)c1c(-c2ccccc2)nnn1-c1nc(OCC)nc(N2CCCCC2)n1` belongs 39.8 µM (active); to `CCCC(=O)Nc1ccc(C(=O)COC(=O)C2CC2C)cc1` (centres undefined), “inactive”; to `C(=C\c1ccco1)/C1=NN(c2ccccc2)C(c2ccco2)C1` (centres undefined), “inactive”.
`Cc1nc(N2N=C3/C(=C/c4ccc(F)cc4)CCCC3C2c2ccc(F)cc2)sc1C(=O)N(C)C` (centres undefined): the Potency result was “inactive”.
The value for `O=C(CCN1CCCC1Cc1ccccc1)c1ccc2c(c1)OCCO2` (centres undefined) was 31.6 µM (active).
The value for `CC(C)(C)C(=O)Nc1nc2c(s1)CN(Cc1ccccc1)CC2` was “inactive”.
To `O=C(Nc1cccc(-c2cn3ccccc3n2)c1)c1cc2ccccc2oc1=O` belongs 22.4 µM (active).
For `CCN(CC)CCCC(C)n1c2nc(=O)[nH]c(=O)c-2nc2cc(Cl)ccc21` (centres undefined), the Potency result is “inactive”.
For the compound `N#CC(C#N)=Cc1cnc(O)c(C#N)c1Nc1ccccc1`, the Potency entry was “inactive”.
The value for `NC(=O)c1cccc2cc3ccccc3cc12` was “inactive”.
With `Cc1cc(=O)oc2c(CN3CCN(CCO)CC3)c(O)ccc12`, the Potency entry was “inactive”.
For `CCOC(=O)C1CCCN(C(=O)c2sc3nc4n(c(=O)c3c2C)CCC4)C1` (centres undefined), the Potency result was “inactive”.
`CC(=O)Nc1sc(C)c(C)c1C(=O)OCC(=O)NCc1ccc(Cl)cc1`: the Potency entry was “inactive”.
As to `c1ccc(C2CC(c3cccs3)=NN2c2ccccc2)cc1` (centres undefined), the Potency entry was “inactive”.
In the case of `O=C(Nc1ccn(CCCN2CCN(Cc3cccc4ccccc34)CC2)c(=O)n1)OCc1ccccc1`, the Potency was 14.1 µM (active).
Regarding `O=C(O)COc1ccc(/C=C/c2nc3ccc([N+](=O)[O-])cc3s2)cc1`, the Potency entry is “inactive”.
